Among the test systems are SN12C renal; UO-31 renal; TK-10 renal; ACHN renal; CAKI-1 renal; A498 renal; CCRF-CEM leukemia; MOLT-4 leukemia; SR leukemia.
Holding throughout (assay): NCI-60 one-dose screen, 48 h (100 = growth as untreated, 0 = no growth, -100 = all killed)
Holding throughout (details): 10 µM

This passage reports growth results from PubChem BioAssay (NCI).

SMILES strings stand for the structures. This is part of a sample that, as a whole, favours compounds with a hit. Of some 83,000 tested, about 20% had one in any assay.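 Interpretation: 100, growth as untreated; towards 0, rising growth inhibition; 0, no net growth; 0 to -100, cell death. Compounds scoring below 10 were considered active.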 A number with no mark means an inactive call. The source made the active and inactive calls.

Turning to `CCOC(=O)N1C/C(=C/c2ccc(OC)cc2)C(=O)/C(=C/c2ccc(OC)cc2)C1`, the growth with SN12C renal is 50.2%; in the assay on UO-31 renal it was 17.1%; in the assay with TK-10 renal, 59.5%; in the assay on ACHN renal it was 39.3%; in the assay with CAKI-1 renal, 41.9%; in the assay with A498 renal it was -0.589% (active). Moreover, the growth with CCRF-CEM leukemia is 6.4% (active); in the assay on MOLT-4 leukemia, 27.3%; with SR leukemia, -16.7% (active).

Turning to `C[C@]12CC[C@@H]3c4ccc(O)cc4C[C@@H](O)[C@H]3[C@@H]1CC[C@@H]2O`, the growth is 100% with SN12C renal; 86.5% in the assay on UO-31 renal; 111% in the assay on TK-10 renal; 105% with ACHN renal; 87.6% in the assay on CAKI-1 renal; 79.6% in the assay on A498 renal. Besides, the growth in the assay on CCRF-CEM leukemia is 103%; in the assay on MOLT-4 leukemia it was 109%; with SR leukemia, 91.4%.

`c1ccc(CNc2ncnc3scc(-c4cccs4)c23)nc1`: the growth was 63% in the assay with SN12C renal; 47.7% in the assay on UO-31 renal; 126% in the assay with TK-10 renal; 54.7% in the assay on ACHN renal; 58% in the assay on CAKI-1 renal; 27.6% with A498 renal. Further, the growth is 63.7% in the assay with CCRF-CEM leukemia, 50.5% in the assay with MOLT-4 leukemia and 61.5% with SR leukemia.

As to `CC1=C(N2CCOCC2)C(N2CCOCC2)=C(C)C(=O)C1=O`, the growth in the assay on SN12C renal is 110%; in the assay on UO-31 renal it was 83.6%; in the assay on TK-10 renal, 99%; in the assay with ACHN renal, 101%; in the assay on CAKI-1 renal, 101%; in the assay with A498 renal, 88.6%. The growth is 102% in the assay with CCRF-CEM leukemia, 92.7% in the assay with MOLT-4 leukemia and 97.4% in the assay with SR leukemia.

`COc1ccc(/C=C/C(C)=N/OCC(=O)O)cc1`: the growth in the assay with SN12C renal is 105%; in the assay with UO-31 renal it was 95.9%; with TK-10 renal, 87.5%; with ACHN renal, 106%; in the assay with CAKI-1 renal it was 106%; in the assay on A498 renal, 72.8%. The growth with CCRF-CEM leukemia is 95.7%; with MOLT-4 leukemia, 86.8%; with SR leukemia, 93.4%.

`COc1cc2cc3c(nc2cc1OC)CCN3Cc1ccc(NC(=O)c2ccc(Cl)c(C(F)(F)F)c2)cc1`: the growth was 91.3% in the assay with SN12C renal; 71.9% with UO-31 renal; 131% in the assay with TK-10 renal; 84.7% in the assay on ACHN renal; 84.3% in the assay with CAKI-1 renal; 130% with A498 renal. The growth in the assay on CCRF-CEM leukemia was 91%; with MOLT-4 leukemia it was 56.8%; in the assay on SR leukemia, 70.6%.

In the case of `COc1cc(NC(=O)CCSc2nc3ccc(Cl)cc3c(=O)n2Cc2ccccc2)cc(OC)c1OC`, the growth in the assay on SN12C renal was 80%; with UO-31 renal, 74.1%; in the assay with TK-10 renal, 109%; in the assay on ACHN renal, 45.9%; in the assay with CAKI-1 renal, 63.7%; with A498 renal, 33.5%. Moreover, the figures for the growth with CCRF-CEM leukemia, in the assay with MOLT-4 leukemia and with SR leukemia were 78.1%, 60.6% and 66.5%, respectively.

`COc1cc(/C=C2\CCCC3=C2N=C2SC=NN2C3c2cc(OC)c(OC)c(OC)c2)cc(OC)c1OC` (stereo not given): the growth with SN12C renal is 7.13% (active); with UO-31 renal, 36%; in the assay on TK-10 renal, 17.5%; in the assay on ACHN renal, 15.3%; with CAKI-1 renal, 9.47% (active); with A498 renal, 24.5%. In addition, the growth is 2.74% (active) in the assay with CCRF-CEM leukemia, -2.28% (active) in the assay on MOLT-4 leukemia and 7.88% (active) in the assay with SR leukemia.

As to `COc1ccc(-c2nn(-c3cccc(NC(=O)c4cc(C(F)(F)F)cc(C(F)(F)F)c4)c3)cc2-c2ccncc2)cc1Cl`, the growth in the assay with SN12C renal was 78.1%; in the assay on UO-31 renal it was 43%; in the assay with TK-10 renal it was 85.5%; in the assay with ACHN renal it was 66.2%; in the assay with CAKI-1 renal, 50.1%; in the assay on A498 renal it was 39.7%. Further, the values for the growth in the assay with CCRF-CEM leukemia, in the assay on MOLT-4 leukemia and in the assay with SR leukemia were 64.4%, 69.5% and 36.3%, respectively.

For `Nc1c(C(=O)Nc2ccccc2Cl)sc2nc3c(cc12)C(=O)CCC3`, the growth in the assay on SN12C renal was 56.7%; with UO-31 renal it was 68.9%; in the assay with TK-10 renal, 64.3%; in the assay with ACHN renal it was 57.1%; in the assay on CAKI-1 renal, 20.7%; with A498 renal, -10.9% (active). The growth in the assay on CCRF-CEM leukemia is 19.4%; in the assay on MOLT-4 leukemia it was 86.8%; in the assay on SR leukemia it was 42.3%.

As for `CSCCCNC(=O)c1ccc2c(c1)/C(=C/c1[nH]c(C)cc1C)C(=O)N2`, the growth in the assay on SN12C renal was 22%; with UO-31 renal it was 9.33% (active); in the assay on TK-10 renal it was 29.4%; in the assay with ACHN renal it was 0.349% (active); in the assay with CAKI-1 renal it was 9.54% (active); in the assay on A498 renal, -25.9% (active). Also, the growth in the assay on CCRF-CEM leukemia was 52.2%; in the assay with MOLT-4 leukemia, 29.1%; in the assay with SR leukemia it was 10.7%.

As for `Nc1ccccc1NC(=O)CCCCC(=O)Nc1ccc2c(c1)/C(=C/c1ccc[nH]1)C(=O)N2`, the growth in the assay with SN12C renal is 66.9%; with UO-31 renal, 72.2%; in the assay on TK-10 renal, 68.2%; in the assay on ACHN renal, 92.7%; in the assay on CAKI-1 renal, 81.6%; with A498 renal, -5.06% (active). Also, the growth with CCRF-CEM leukemia was 50.7%; with MOLT-4 leukemia it was 47.7%; in the assay on SR leukemia it was 62.7%.

Turning to `Cc1ccc(N=Nc2c(N)nc(N)[nH]c2=O)cc1C`, the growth was 105% in the assay on SN12C renal; 72.5% in the assay on UO-31 renal; 110% in the assay with TK-10 renal; 106% in the assay on ACHN renal; 94.4% with CAKI-1 renal; 103% in the assay with A498 renal. The growth in the assay with CCRF-CEM leukemia is 95.2%; in the assay on MOLT-4 leukemia, 93.2%; with SR leukemia, 88.3%.

Regarding `Cc1cc(C)c2c(n1)sc1c(Nc3ccc(Cl)cc3)ncnc12`, the growth in the assay on SN12C renal was -20.9% (active); in the assay on UO-31 renal, -19.8% (active); in the assay on TK-10 renal it was 47.7%; in the assay with ACHN renal, 1.33% (active); in the assay with CAKI-1 renal, 12.1%; in the assay with A498 renal it was -9.23% (active). For the same compound, the growth in the assay on CCRF-CEM leukemia was 4.05% (active); in the assay on MOLT-4 leukemia it was -6.2% (active); in the assay on SR leukemia, 3.86% (active).

For the compound `COc1ccc(-c2cc(/C=C3\C(=O)Nc4ccc(OC)cc43)[nH]n2)cc1`, the growth was 42.7% with SN12C renal; 40.6% with UO-31 renal; 48.9% with TK-10 renal; 52.5% in the assay on ACHN renal; 33% in the assay on CAKI-1 renal; 23.3% with A498 renal. For the same compound, the values for the growth in the assay with CCRF-CEM leukemia, with MOLT-4 leukemia and with SR leukemia were 18.1%, 27% and 20.1%, respectively.
